High-throughput results: PubChem BioAssay, several laboratories
In the library only some 3.6% were active in any assay of this set; here they are far more common.
HSP90 refold inh: blocks HSP90-mediated luciferase refolding in reticulocyte lysate; Rabbit reticulocyte lysate, luciferase refolding luminescence, 3 h; 290,000 tested, 0.91% active; inhibition, % at 5.6 µM;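 active = inhibition above the screen-wide mean plus 3 SD, computed separately per campaign, cut at about 16% in these data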;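 also: inhibitors lower the luminescence because luciferase stays unfolded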
KKLEB cytotox: reduces viability of KKLEB cystic fibrosis airway cells; KKLEB CF airway cells viability, ATPlite luminescence, overnight; active compounds read low; cells stimulated with P. aeruginosa culture filtrate; activity change (cytotoxicity), % at 5 µM; 360,000 tested, 0.36% active; AID 602141;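 active = corrected activity change at or below -50% at 5 µM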
LGR2 inh: inhibitors of bursicon-induced Drosophila LGR2 receptor cAMP signaling; HEK293 LGR2, CRE-luciferase, bursicon-stimulated, 4 h; inhibition, % at 9.99 µM; 380,000 tested, 0.35% active; AID 720647;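 active = drop in luminescence signal, shown as inhibition above about 50% in the replicate tests, limit read from the data, passing the limit was not always enough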;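 also: agonist challenge used bursicon conditioned medium at about half maximal strength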
CF NFkB block: blocks PAF-induced NF-kB reporter in cystic fibrosis cells. KKLEB NF-kB-GFP reporter, GFP fluorescence overnight. inhibition, % at 5 µM. 360,000 tested, 0.86% active;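 active = at least 50% inhibition at 5 µM, scaled per plate between neutral and stimulator controls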;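 also: PAF is a Pseudomonas aeruginosa culture filtrate used as stimulus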
Peg3 prom inh: Peg3 promoter activity inhibition | 360,000 tested, 1.7% active | HeLa PEG-Prom luciferase reporter, luminescence, overnight | inhibition, % at 20 µM;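 active = inhibition of at least 50% at 20 µM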
Mdm2 MdmX PPI: inhibitors of human Mdm2/MdmX interaction | O15151+Q00987 | SaOS-2 split-luciferase Mdm2/MdmX complementation, luminescence | inhibition, % at 8 µM | 330,000 tested, 3% active;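 active = inhibition of at least 50% at 8 µM in the primary screen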
Target sequence (O15151 whole entry, looked up): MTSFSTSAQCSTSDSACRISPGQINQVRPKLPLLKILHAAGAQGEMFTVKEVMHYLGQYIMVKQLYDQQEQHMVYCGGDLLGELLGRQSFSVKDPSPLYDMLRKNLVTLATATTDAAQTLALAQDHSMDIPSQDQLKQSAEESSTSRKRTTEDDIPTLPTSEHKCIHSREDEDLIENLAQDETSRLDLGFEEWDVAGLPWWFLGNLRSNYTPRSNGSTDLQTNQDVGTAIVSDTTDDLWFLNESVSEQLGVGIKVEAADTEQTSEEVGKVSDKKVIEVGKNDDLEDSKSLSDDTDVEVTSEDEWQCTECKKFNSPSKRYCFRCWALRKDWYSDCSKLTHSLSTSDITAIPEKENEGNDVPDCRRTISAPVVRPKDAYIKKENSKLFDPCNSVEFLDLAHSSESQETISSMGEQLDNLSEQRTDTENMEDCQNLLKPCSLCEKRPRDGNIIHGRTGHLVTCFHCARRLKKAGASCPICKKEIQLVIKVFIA
Target sequence (Q00987 whole entry, looked up): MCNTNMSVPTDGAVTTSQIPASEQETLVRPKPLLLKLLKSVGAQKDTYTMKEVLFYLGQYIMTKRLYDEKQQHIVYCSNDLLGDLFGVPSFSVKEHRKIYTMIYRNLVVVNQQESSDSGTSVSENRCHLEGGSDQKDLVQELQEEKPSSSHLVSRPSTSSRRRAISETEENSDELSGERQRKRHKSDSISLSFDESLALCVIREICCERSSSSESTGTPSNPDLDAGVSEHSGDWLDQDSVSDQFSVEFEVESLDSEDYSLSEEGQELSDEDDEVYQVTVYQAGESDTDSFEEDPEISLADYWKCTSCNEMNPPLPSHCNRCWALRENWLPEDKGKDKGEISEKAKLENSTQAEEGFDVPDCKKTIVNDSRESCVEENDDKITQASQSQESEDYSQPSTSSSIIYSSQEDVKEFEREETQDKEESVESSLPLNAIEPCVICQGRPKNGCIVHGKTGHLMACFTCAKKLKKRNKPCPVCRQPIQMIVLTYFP
Mdm2 MdmX conf: human Mdm2/MdmX binding inhibition, confirmed. inhibition, % at 8 µM. 10,000 tested, 55% active. shares compounds with Mdm2 MdmX PPI. luminescent assay; in the data active = inhibition above about 40%
Full FLuc ctr: counter-screen for Mdm2/MdmX inhibitors: full-length luciferase | inhibition, % at 8 µM | AID 504607 | 6,200 tested, 77% active | SaOS-2 full-length luciferase counterscreen, luminescence | shares compounds with Mdm2 MdmX PPI;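 active = mean inhibition at 8 µM reaching about 37%, which flags the compound as non-specific, limit read from the data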;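 also: p53-null SaOS-2 cells with luciferase driven by a doxycycline-inducible promoter; compound on cells about two nights before reading with doxycycline added after day one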
A number is an active result; i = inactive; nt = not tested or not shown.

SMILES	HSP90 refold inh	KKLEB cytotox	LGR2 inh	CF NFkB block	Peg3 prom inh	Mdm2 MdmX PPI	Mdm2 MdmX conf	Full FLuc ctr
Cc1ccc(NC(=O)CSC(N)=O)cc1Cl	i	i	nt	i	i	i	nt	nt
CCOc1cc(/C=N/NC(=O)Cc2ccc(C(F)(F)F)cc2[N+](=O)[O-])c(Br)cc1OC	i	i	nt	i	i	77.1	54.8	i
Cc1ccc(N(C(=O)Cc2c[nH]c3ccccc23)C(C(=O)NC2CCCCC2)c2ccco2)cc1 (stereo unspecified)	i	i	nt	i	i	54.9	40.1	85.7
Cc1ccc(OCCn2cc(C(=S)N3CCCC3)c3ccccc32)cc1C	i	i	nt	i	i	95.7	91.5	54.4
COc1cccc(S(=O)(=O)Nc2ccc3c(c2)C(=O)N(C)[C@@H]2CC[C@H](CC(=O)O)O[C@@H]2CO3)c1	nt	nt	i	nt	nt	nt	nt	nt
C[C@H]1CN([C@@H](C)CO)C(=O)c2cccc(NC(=O)Nc3ccccc3)c2O[C@H]1CN(C)C(=O)NC1CCCCC1	nt	nt	i	nt	nt	nt	nt	nt
Cn1c(=O)[nH]c(=O)c2c1nc(Br)n2CCCSc1nc2ccccc2o1	i	i	nt	i	i	65.1	56.2	97.6
Cc1cc(N/N=C/c2ccccc2O)nc(-c2ccccc2O)n1	i	i	i	i	i	72.1	72.2	46.4
COc1ccc(OCC(=O)Nc2cc(-c3nn(C)c(=O)c4ccccc34)ccc2N2CCOCC2)cc1	i	i	i	i	i	66.9	i	nt
C=CCn1c(=O)c(C(=O)Nc2cccnc2)c(O)c2ccccc21	i	i	nt	i	i	68	i	nt
CCCNC(=O)N1CC2(C1)CN(C(=O)NC(C)C)[C@H](CO)c1c2c2ccc(OC)cc2n1C	nt	nt	i	nt	nt	nt	nt	nt
Cc1ccc2ccc(C(Nc3ccccc3)c3ccc(Cl)cc3)c(O)c2n1 (stereo unspecified)	nt	nt	i	nt	nt	nt	nt	nt
S=C(NCCCNC(=S)Nc1ccccc1)Nc1ccccc1	i	i	i	i	i	i	nt	nt
CC(C)NC(=O)N(C)C[C@@H]1OCCCC[C@H](C)Oc2ccc(NC(=O)C3CCCCC3)cc2C(=O)N([C@@H](C)CO)C[C@H]1C	nt	nt	i	nt	nt	nt	nt	nt
N/C(=N\O)c1cn(Cc2ccccc2Cl)c2ccccc12	i	i	i	i	i	i	nt	nt
O=C(Cn1nnc(-c2ccccc2NC(=O)c2ccccc2F)n1)NCc1ccco1	i	i	nt	i	i	50.4	i	nt
O=C(c1ccc2c(Cl)c3c(nc2c1)CCCC3)N1CCC(N2CCCCC2)CC1	i	i	nt	i	i	58	i	nt
ClC(Cl)(Cl)c1nc2ccccc2n2nncc12	i	i	i	i	79.2	76.8	60.2	i
O=C(C[C@H]1CC[C@@H](NC(=O)C2CCOCC2)[C@@H](CO)O1)NCC1CC1	nt	nt	i	nt	nt	nt	nt	nt
CCCC(=O)N1C[C@@H]2[C@H](c3ccccc31)[C@H](CO)N2C(=O)Nc1ccccc1	nt	nt	i	nt	nt	nt	nt	nt
CN(C)CCn1c(=N)n(CC(O)c2ccc(Cl)c(Cl)c2)c2ccccc21 (stereo unspecified)	i	i	i	i	i	70.6	55.0	73.8
NC(=O)c1oc2ccccc2c1NC(=O)c1ccc([N+](=O)[O-])o1	i	i	i	62.3	108.8	64.9	55.4	i
Cc1nc(SCC(=O)Nc2ccc(F)cc2)c(C#N)c(C)c1CC(=O)c1ccc(Br)cc1	i	i	nt	i	91	97	76	80
Cc1ccc(NC(=O)Cc2ccc(Cl)cc2)cc1S(=O)(=O)N1CCCCCC1	nt	i	i	i	i	i	nt	nt
Cc1cc(O)cc2c(=O)c3ccccc3sc12	i	i	i	i	i	i	nt	nt
SMILES	HSP90 refold inh	KKLEB cytotox	LGR2 inh	CF NFkB block	Peg3 prom inh	Mdm2 MdmX PPI	Mdm2 MdmX conf	Full FLuc ctr
S=C(Nc1ccccc1)Nc1nc2ccccc2n1CCOc1ccc(Cl)cc1	i	i	i	i	i	83.7	41.3	67.8
O=C(O)Cn1cc(/C=C/[N+](=O)[O-])c2ccccc21	i	i	i	i	i	i	nt	nt
CCC1Oc2ccccc2N(CC(=O)NCCN2CCc3ccccc3C2)C1=O (stereo unspecified)	i	i	i	i	i	i	nt	nt
COc1ccc(NC(=O)Cn2nnc(-c3ccccc3NC(=O)c3ccco3)n2)cc1	i	i	nt	i	i	54.8	55.5	i
CCN1/C(=C/C=C/c2oc3ccc4ccccc4c3[n+]2CC)Oc2ccc3ccccc3c21	i	nt	nt	nt	nt	96.8	98.7	i
Nc1nonc1-n1nnc(C(=O)N/N=C/c2ccc(OCc3ccc(F)cc3)cc2)c1COc1ccccc1	i	i	i	i	i	52.5	i	nt
COC(=O)/C(=C1/Oc2cc(C)oc(=O)c2S1)C(F)(F)F	i	i	i	74.8	95.4	100.2	99.8	51.0
COCCOC(=O)c1[nH]c2c(c1C)C(=O)CC(c1ccccc1)C2 (stereo unspecified)	i	i	nt	i	i	62.3	59.7	73.1
Cc1ccccc1OCC(=O)Nc1cc(S(=O)(=O)N2CCOCC2)ccc1N1CCCC1	nt	i	i	i	i	i	nt	nt
C[C@@H]1CN([C@H](C)CO)C(=O)c2cccc(NC(=O)c3cnccn3)c2O[C@H]1CN(C)Cc1ccccc1	nt	nt	i	nt	nt	nt	nt	nt
O=C(N[C@H]1CC[C@H](CC(=O)N2CCCCC2)O[C@@H]1CO)c1ccccn1	nt	nt	i	nt	nt	nt	nt	nt
COc1ccc(NC(=O)C2(c3ccc(NC(=O)c4ccc(OC)c(OC)c4)cc3)CCCC2)cc1	i	i	nt	i	i	54.9	i	nt
O=C1C2C3C=CC(C3)C2C(=O)N1c1cccc(-c2nc3ccccc3o2)c1 (stereo unspecified)	i	i	nt	i	i	i	nt	nt
C[C@@H]1CN([C@H](C)CO)C(=O)c2cc(NC(=O)CCC(F)(F)F)ccc2O[C@@H](C)CCCCO[C@H]1CN(C)Cc1ccc(C(=O)O)cc1	nt	nt	i	nt	nt	nt	nt	nt
O=C(NCCc1ccccc1)C(c1cccs1)N(C(=O)CCl)c1ccc(Cl)cc1 (stereo unspecified)	i	-89.0	i	105.0	108.7	98.9	100.1	52.5
CC(=O)Nc1ncnc2c1c(-c1ccc(Cl)cc1)nn2C(C)(C)C	i	i	i	i	i	73	i	55
O=C(O)C1CC=CCC1C(=O)Nc1ccc(F)c(F)c1 (stereo unspecified)	i	i	nt	i	i	i	nt	nt
COc1ccc2c3c(n(C)c2c1)[C@@H](CO)N(C)CC31CN(C(=O)NC(C)C)C1	nt	nt	i	nt	nt	nt	nt	nt
CCN(CC)CCNc1ncnc2c1sc1nc(N3CCCC3)c3c(c12)CC(C)(C)OC3	i	i	nt	i	78.8	59.0	i	nt
COC(=O)CSc1nc2cc(C)ccc2cc1C#N	i	i	nt	i	i	i	nt	nt
